Values joined by “and” are separate entries in the source; they are usually repeats but may differ in a detail not shown here. Equal values may be shown once. Out of some 5,500 compounds screened, about 2,000 (36%) were called active. Inconclusive results (about 18%) are left out. Cut-off read from the data, not from the text of the source: active = normalized growth mostly below about 0.91 (no sharp cut-off); inconclusive = no clear call, values can overlap the other calls; inactive = mostly above about 0.92. The list shows a part of the results.
Experiment: chemical genetic growth profiling, strain panel (AID 1159580);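 note: tested at 20 µM; growth read once vehicle control cultures reached saturation at 30 °C; 1 = growth at the plate median or of vehicle wells; lower values mean less growth of the strain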
Settings: S. cerevisiae deletion strains, growth OD

Measured: normalized growth

COc1ccc2cc1Oc1ccc(cc1)C[C@H]1c3cc(c(OC)cc3CCN1C)Oc1c(OC)c(OC)cc3c1[C@H](C2)N(C)CC3
inactive: locus YAL013W, strain DEP1, active compounds read low 1.01 | locus YAL026C, strain drs2, active compounds read low 1 | locus YAL030W, strain snc1, active compounds read low 1.01 | locus YBL061C, strain skt5, active compounds read low 1.01 | locus YBR009C, strain hhf1, active compounds read low 0.982 | locus YBR023C, strain chs3, active compounds read low 1.01 | locus YBR171W, strain sec66, active compounds read low 1.02 | locus YBR229C, strain ROT2, active compounds read low 1.01 | locus YBR231C, strain swc5, active compounds read low 0.988 | locus YBR279W, strain paf1, active compounds read low 0.998 | locus YCL011C, strain gbp2, active compounds read low 0.988 | locus YCL016C, strain dcc1, active compounds read low 0.968 | locus YCL029C, strain bik1, active compounds read low 1.03 | locus YCL069W, strain vba3, active compounds read low 1.01 | locus YCR088W, strain abp1, active compounds read low 1.01 | locus YDL005C, strain med2, active compounds read low 1 | locus YDL035C, strain GPR1, active compounds read low 0.977 | locus YDL040C, strain nat1, active compounds read low 1 | locus YDL074C, strain BRE1, active compounds read low 0.972 | locus YDL101C, strain DUN1, active compounds read low 1.01 | locus YDL134C, strain PPH21, active compounds read low 1.01 | locus YDL185W, strain tfp1, active compounds read low 1.01 | locus YDL192W, strain arf1, active compounds read low 0.997 | locus YDR001C, strain nth1, active compounds read low 1.02 | locus YDR101C, strain arx1, active compounds read low 1.01 | locus YDR137W, strain rgp1, active compounds read low 0.998 | locus YDR150W, strain NUM1, active compounds read low 1.01 | locus YDR159W, strain sac3, active compounds read low 1.02 | locus YDR162C, strain NBP2, active compounds read low 0.974 | locus YDR195W, strain ref2 1.02 | locus YDR297W, strain sur2, active compounds read low 1 | locus YDR318W, strain mcm21, active compounds read low 1 | locus YDR334W, strain swr1, active compounds read low 1.01 | locus YDR335W, strain msn5, active compounds read low 0.999 | locus YDR392W, strain spt3, active compounds read low 0.79 | locus YDR502C, strain sam2, active compounds read low 0.99 | locus YEL003W, strain gim4, active compounds read low 0.998 | locus YEL037C, strain rad23, active compounds read low 0.989 | locus YEL061C, strain CIN8 (second series), active compounds read low 1.01 | locus YEL061C, strain CIN8, active compounds read low 1.01 | locus YER015W, strain faa2, active compounds read low 0.997 | locus YER016W, strain bim1, active compounds read low 1 | locus YER110C, active compounds read low 1.03 | locus YER111C, strain swi4, active compounds read low 0.997 | locus YER155C, strain BEM2 (second series), active compounds read low 0.887 | locus YER155C, strain BEM2, active compounds read low 1.03 | locus YER167W, strain BCK2, active compounds read low 0.964 | locus YGL078C, strain dbp3, active compounds read low 1.01 | locus YGL086W, strain mad1, active compounds read low 0.983 | locus YGL167C, strain pmr1, active compounds read low 1 | locus YGL173C, strain kem1, active compounds read low 1.02 | locus YGL227W, strain vid30, active compounds read low 0.997 | locus YGL240W, strain doc1, active compounds read low 1.01 | locus YGL248W, strain PDE1, active compounds read low 1 | locus YGL253W, strain hxk2, active compounds read low 1.01 | locus YGR078C, strain PAC10, active compounds read low 0.996 | locus YGR135W, strain pre9, active compounds read low 0.931 | locus YGR229C, strain SMI1, active compounds read low 0.993 | locus YGR252W, strain gcn5, active compounds read low 0.855 | locus YHR013C, strain ard1, active compounds read low 0.902 | locus YHR027C, strain rpn1, active compounds read low 1.02 | locus YHR030C, strain SLT2, active compounds read low 1.01 and 1 | locus YHR079C, strain IRE1 (second series), active compounds read low 1.01 | locus YHR079C, strain IRE1, active compounds read low 0.987 | locus YHR094C, strain hxt1, active compounds read low 1.02 | locus YHR129C, strain ARP1, active compounds read low 1.01 | locus YHR142W, strain chs7, active compounds read low 1.01 | locus YHR200W, strain rpn10, active compounds read low 0.989 | locus YIL066C, strain RNR3, active compounds read low 1 | locus YIL073C, strain SPO22, active compounds read low 1.31 | locus YIL125W, strain kgd1, active compounds read low 1.01 | locus YIR030C, strain dcg1, active compounds read low 1.02 | locus YJL092W, strain hpr5, active compounds read low 1.01 | locus YJL095W, strain BCK1 (second series), active compounds read low 1.02 | locus YJL095W, strain BCK1, active compounds read low 1.02 and 1.06 | locus YJL115W, strain asf1, active compounds read low 1.01 | locus YJL129C, strain trk1, active compounds read low 1.01 | locus YJL134W, strain LCB3, active compounds read low 1.02 | locus YJL154C, strain vps35, active compounds read low 1 | locus YJL164C, strain tpk1, active compounds read low 0.986 | locus YJL166W, strain qcr8, active compounds read low 0.984 | locus YJL168C, strain set2, active compounds read low 1.01 | locus YJL187C, strain SWE1 (second series), active compounds read low 1 | locus YJR043C, strain POL32, active compounds read low 0.996 | locus YJR066W, strain TOR1, active compounds read low 0.955 | locus YJR075W, strain HOC1, active compounds read low 0.924
active: locus YAL021C, strain ccr4, active compounds read low 0.853 | locus YBR021W, strain FUR4, active compounds read low 0.596 | locus YDR069C, strain doa4, active compounds read low 0.733 | locus YDR388W, active compounds read low 0.241 | locus YFR010W, strain ubp6, active compounds read low 0.854
